# Data: PubChem BioAssay (NCI)
# The panel holds about 83,000 compounds, 20% with a hit somewhere; the sample as a whole holds those more often.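 Negative percent growth values reflect cell death: -40 means 40% of the cells present at the start died, and -100 means all died.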 Values without a mark were called inactive. Activity calls are given as the source filed them. How the source made its calls: active means growth percent below 10; inactive means the rest.
# Tested on: BT-549 breast
# Assay: NCI-60 one-dose screen, 48 h (100 = growth as untreated, 0 = no growth, -100 = all killed)
# Conditions: 10 µM
row,Structure (SMILES),growth
1,COc1ccc(C2CC(c3ccc(N(C)C)cc3)=NN2c2ccc(S(N)(=O)=O)cc2)cc1 (centres undefined),75%
2,COc1ccc(-c2nc(-c3nc4ccc(OC)cc4[nH]3)cc3c2[nH]c2ccccc23)cc1,39.8%
3,COc1cc(C(=O)N2CCN(c3ccccc3OC)CC2)c(N)cc1OCCCN1CCN(c2ccccc2OC)CC1,94.4%
4,COc1cc(-c2nc(Nc3nc4ccccc4s3)[nH]c(=O)c2C#N)cc(OC)c1O,98.1%
5,ClCC#CCSc1ncnc2c1ncn2CC#CCCl,27.5%
6,Cc1ccc(S(=O)(=O)Oc2ccc3c4c(c(=O)oc3c2)CCCCC4)cc1,47.3%
7,O=C1Nc2ccccc2C1=NC1CCCCC1,96.1%
8,O=c1cc(-c2ccccc2)[nH]n1-c1nc2ccccc2[nH]1,75.8%
9,COc1ccc(-c2nc3sc(-c4ccccc4)c(-c4ccccc4)n3c2/C=C/C(=O)c2ccccn2)cc1,85.5%
10,CC(C)C[C@H](NC(=O)[C@H](Cc1cccc2ccccc12)NS(=O)(=O)c1cccc2cccnc12)B(O)O,-49.8% (active)
11,NC(=S)N=Nc1c(O)c2ccccc2c2ccccc12,49.5%
12,CCN(CC)CCSCCCNc1c2ccc(Cl)cc2nc2ccc(OC)cc12,5.29% (active)
13,Cc1cccc(NC2=C(C#N)C(=O)NC3(CCCC3)S2)c1,102%
14,c1ccc2c(-c3nc(N4CCOCC4)c4c5c(sc4n3)CCCCCC5)cccc2c1,97.9%
15,COC(=O)[C@@H]1[C@H](O)[C@H](C)[C@H](O)[C@@](C)(O)/C=C\C=C(C)C(=O)Nc2c(C)c(OC(C)=O)c3c(c2O)C(=O)C(C)=C2OCOC(=C23)C(C)=C[C@@](C)(O)[C@H](O)[C@@H](C)[C@H]1OC(C)=O,105%
16,COc1cc(OC)cc(-c2cncn2-c2ccc(-c3nc4cc(OC)cc(OC)c4s3)cc2)c1,46.6%
17,c1ccc2c(c1)oc1c3cccnc3ccc21,79.7%
18,CC(=O)CSC(C)=O,105%
19,COc1ccc(-c2nn(-c3cccc(NC(=O)Nc4ccc(Cl)c(C(F)(F)F)c4)c3)cc2-c2ccncc2)cc1Cl,11.2%
20,CC(=O)OCc1cc(-c2nc3ccccc3[nH]c2=O)nn1-c1ccc(Cl)cc1,102%

row,Structure (SMILES),growth
1,COc1ccc(-c2nn(-c3cccc(NC(=O)c4ccc(N5CCOCC5)c(C(F)(F)F)c4)c3)cc2-c2ccncc2)cc1Cl,67.9%
2,COc1ccc(-c2nn(-c3cccc(NC(=O)Nc4cccc(C(F)(F)F)c4)c3)cc2-c2ccncc2)cc1Cl,8.32% (active)
3,CC(C)=CCc1ccc(O)c(=O)cc1C(C)C,-2.13% (active)
4,CCOC1(OCC)OC(c2ccccc2)=C(C#N)C(/C=C\c2ccccc2)C1(OCC)OCC (centres undefined),95.3%
5,O=C(O)c1ccc(P(=O)(O)O)c([N+](=O)[O-])c1,102%
6,O=c1[nH]c2ccc(Cl)cc2c2ccccc12,100%
7,CCOC(=O)c1ccoc1,98.4%
8,COc1ccc(Nc2ccnc(NCCNc3ccnc4cc(Cl)ccc34)n2)cc1,61%
9,N=c1c2c(-c3ccccc3)c(-c3ccccc3)n(Cc3ccccc3)c2ncn1CCCO,88.5%
10,COc1cc(Cl)cc(-c2nn(-c3cccc(NC(=O)Nc4ccc(Cl)c(Cl)c4)c3)cc2-c2ccncc2)c1,29.4%
11,Cc1ccc(NC(=O)NC2CCCCC2)cc1,115%
12,COc1cc(NC(=O)c2sc3nc4c(cc3c2N)C(O)CCC4)cc(OC)c1 (centres undefined),100%
13,N#Cc1c(C#N)c(SSc2c(C#N)c(C#N)c(N)n2-c2ccccc2)n(-c2ccccc2)c1N,109%
14,COc1cc(-c2cc(/C=C/C(=O)c3ccc(Cl)c(Cl)c3)[nH]n2)cc(OC)c1OC,71%
15,Nc1ccccc1NC(=O)CCCCC(=O)Nc1ccc2c(c1)/C(=C/c1ccc[nH]1)C(=O)N2,33.9%
16,COc1cc(NC(=O)CSc2nc3ccccc3c(=O)n2CCc2ccccc2)cc(OC)c1OC,-4.65% (active)
17,O=[P@@]1(c2ccccc2)O[C@H](COCc2ccccc2)[C@@H](OCc2ccccc2)[C@H](OCc2ccccc2)[C@H]1O,56.9%
18,Cc1ccc(C(=O)Nc2cccc(F)c2)cc1NC(=O)C1(c2ncnc3[nH]ccc23)CC1,93.4%
19,O=C(O)c1ccc(Cl)cc1Nc1ccc(F)cc1,32.5%
